Assay outcomes: PubChem, The Scripps Research Institute Molecular Screening Center
Shown are actives, neighbours in structure and some others; about 4.8% of the full set was active somewhere.
DAX1 inh-1 = NR0B1 (DAX1) inhibition. P51843. HEK293 Gal4-DAX1 luciferase reporter, luminescence. inhibition, % at 6.75 µM. 340,000 tested, 0.99% active. AID 504766;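 active = inhibition above the mean over all tested compounds plus 3 SD, cut at about 4.2% in these data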;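 note: 0% = DAX1-transfected cells with DMSO and 100% = empty-vector control cells with DMSO; inhibition shows as a rise in luminescence from relieved DAX1 repression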
Target sequence (P51843 207-470 limits assumed): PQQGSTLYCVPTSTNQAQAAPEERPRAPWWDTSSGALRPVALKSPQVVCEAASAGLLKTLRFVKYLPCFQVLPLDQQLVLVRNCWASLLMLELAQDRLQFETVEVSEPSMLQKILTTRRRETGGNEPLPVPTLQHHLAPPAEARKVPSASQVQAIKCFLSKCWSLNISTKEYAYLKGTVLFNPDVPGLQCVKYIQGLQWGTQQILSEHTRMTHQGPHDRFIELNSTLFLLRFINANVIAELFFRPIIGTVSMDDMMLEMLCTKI
DAX1 inh-2 = inhibitors of DAX1 repression of SF-1 activated StAR promoter; 370,000 tested, 1.1% active; HEK293T StAR-luciferase reporter, SF-1/DAX-1 repression relief; inhibition, % at 6.8 µM;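 active = inhibition above the mean over all tested compounds plus 3 SD, cut at about 3.6% in these data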;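 note: 0% = DAX-1 cells with DMSO and 100% = cells lacking DAX-1 with DMSO; higher inhibition means more luminescence from relief of DAX-1 repression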
hgDAF12 agonist = agonists of H. glycines DAF-12 nuclear receptor | HEK293 GAL4-hgDAF12 UAS-luciferase reporter, agonist luminescence; normalized to butyrate control | activation, % at 6.8 µM | 370,000 tested, 1.8% active | AID 687014;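 active = activation above a cutoff set at the mean of all screened compounds plus 3 SD, cut at about 10% in these data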;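 note: 0% = DMSO wells and 100% = sodium butyrate wells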
SMARCA2 act = activators of SMARCA2 function; MG213 cells, MMTV-luciferase reporter, dexamethasone, overnight; activation, % at 9.1 µM; 370,000 tested, 1% active; in the data active = activation above about 7.8%;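 note: 0% = vehicle wells and 100% = reference activator wells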
ssDAF-12 act = S. stercoralis DAF-12 activation, primary screen. 370,000 tested, 1% active. activation, % at 6.8 µM. AID 652126. HEK293 ssDAF-12/GRIP1 lit1-tk-luc reporter, luminescence; % of 3 µM dafachronic acid response;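 active = activation above the mean over all tested compounds plus 3 SD, cut at about 0.9% in these data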;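 note: 0% = DMSO-only wells and 100% = 3 µM delta7-dafachronic acid wells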
hcDAF12 agonist = H. contortus DAF-12 activation, primary screen; activation, % at 6.8 µM; 370,000 tested, 1.4% active; HEK293 hcDAF-12 lit1-tk-luc reporter, luminescence; 0% DMSO, 100% Δ7-dafachronic acid;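 active = activation above the mean of all tested compounds plus 3 SD, cut at about 5.5% in these data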;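 note: 100% = response to 3 µM Δ7-dafachronic acid high control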
An asterisk follows results filed as active; x = not tested or not shown.

SMILES | DAX1 inh-1 | DAX1 inh-2 | hgDAF12 agonist | SMARCA2 act | ssDAF-12 act | hcDAF12 agonist
CN(C)S(=O)(=O)c1cccc(NC(=O)COC(=O)c2cc3ccccc3oc2=O)c1 | 5.3* | 3 | 13* | 4 | 1 | 4
Cc1ccc(NC(=O)CSCC(=O)Nc2cc(Cl)ccc2N2CCN(C)CC2)cc1 | -1 | 1 | -1 | 0 | -1 | -1
O=C1Cc2ccccc2C(c2c(Cl)cccc2Cl)N1 (centres undefined) | 0 | 0 | 1 | -1 | -1 | -1
Cc1cccc(/C(N)=N/OC(=O)N2CCOCC2)c1 | 0 | 1 | 0 | 2 | 0 | 4
COc1ccc(CNC(=O)C(c2ccco2)N(C(=O)CNS(=O)(=O)c2ccccc2)c2ccccc2C)cc1 (centres undefined) | -1 | -1 | -2 | 2 | -2 | -4
O=C(NCCc1ccccc1)c1ccccc1SCC(=O)N1CCCC1 | 0 | 2 | 6 | 3 | 1.2* | 6.4*
Cc1ccc(/C=N/Nc2nc(Cl)c(Cl)cc2Cl)s1 | 4.3* | 1 | 5 | 0 | 0.9* | 5
OC(c1ccc(F)cc1)c1ncc(-c2ccccc2F)[nH]1 (centres undefined) | x | 3 | 11* | 1 | 0 | 2
CN1CCN(CCCNC(=O)c2ccc(/C=C3\Sc4ccccc4N(Cc4ccc(F)cc4)C3=O)cc2)CC1 | 1 | 0 | -1 | 4 | -2 | 0
CCc1ccc(C(=O)NNC(=O)CC2OC(=O)c3ccccc32)cc1 (centres undefined) | 0 | 2 | 6 | 1 | 1.0* | 5
O=C(NCC(c1ccco1)N1CCc2ccccc2C1)c1ccc(Cl)c([N+](=O)[O-])c1 (centres undefined) | 0 | 0 | 0 | 0 | -1 | 0
Cc1ccccc1-c1nnc(-c2cccc3ccccc23)o1 | 0 | 1 | 7 | 2 | 0 | 4
CC(=O)NC(c1ccccc1)c1nc2ccccc2[nH]1 (centres undefined) | -1 | 0 | 0 | 0 | -1 | -1
CCN(CC)C(=O)c1cc2sc3ccccc3c2s1 | 2 | 1 | 12* | 5 | -1 | 1
O=C(NCCCn1cccn1)c1cc(COc2ccccc2)on1 | 4.2* | 3 | 8 | 6 | 0 | 2
Cc1ccsc1/C=C(\C#N)C(=O)Nc1c(C)n(C)n(-c2ccccc2)c1=O | 4.8* | 1 | 0 | 0 | -2 | 0
NC(N)=NC(=O)c1nc(Cl)c(N2CCCCCC2)nc1N | 0 | 3 | 13* | 5 | -1 | 0
COc1ccc([C@H]2OC(=O)C[C@H]2C(=O)N2CCN(c3ccccc3C(F)(F)F)CC2)cc1OC | x | 0 | 3 | -5 | -1 | -1
CCOC(=O)N1CCN(C(=O)c2ccc3nc(N4CCC(C)CC4)sc3c2)CC1 | -2 | -1 | 0 | -2 | -2 | -1
CCCOc1ccc(C(=O)Nc2ccc3c(c2)OCCO3)cc1 | 0 | 2 | 13* | 2 | 1 | 5.7*
CC(C)C[C@H](N)C(=O)N1CCC(C(=O)N[C@H](C(=O)NCc2ccc(F)cc2)C(C)C)CC1 | 2 | -1 | 1 | 3 | -1 | -1
CC1CCC(NC(=O)c2ccc(S(C)(=O)=O)cc2)CC1 (centres undefined) | 0 | 1 | 3 | 3 | 6.4* | 0
CCN1Cc2c(/C=C/c3ccccc3)nc3ccc(OC)cc3c2N(c2cccc(Cl)c2)C1 | 0 | -1 | 3 | -1 | -1 | 5.7*
Cc1ccc2oc(-c3ccc(NC(=O)CC(C)C)cc3)nc2c1 | 2 | 2 | 11* | 0 | 0 | 2
COCCNC(=O)c1cc(-c2cccc(OC)c2)on1 | 1 | 2 | 11* | 3 | 0 | 1
SMILES | DAX1 inh-1 | DAX1 inh-2 | hgDAF12 agonist | SMARCA2 act | ssDAF-12 act | hcDAF12 agonist
O=C(C1=NN[C@@H]2C(=O)N(c3cccc(C(F)(F)F)c3)C(=O)[C@H]12)c1cnccn1 | 7.3* | 0 | 0 | -1 | -1 | 0
Cc1cc(C)c(C)c(S(=O)(=O)N2CCN(C)CC2)c1C | 8.9* | 0 | 3 | -3 | 0 | -2
CCCc1cc(=O)[nH]c(N/N=C/C=C\c2ccccc2)n1 | 4.9* | 0 | 1 | -5 | -2 | -1
O=C(c1cc2cc(Cl)ccc2oc1=O)N1CCOCC1 | -1 | 0 | 0 | -1 | -1 | -1
O=C(COC(=O)C1=COCCO1)Nc1ccc(F)cc1 | 0 | 1 | -1 | 0 | -1 | 0
O=C1c2ccccc2C(c2nnnn2-c2ccc3c(c2)OCCO3)N1CCc1ccc(O)cc1 (centres undefined) | x | 3 | -1 | -1 | -1 | 0
Cc1csc(NC(=O)c2cc(-c3ccco3)nc3ccccc23)n1 | -1 | -1 | 1 | 0 | 8.8* | 4
Clc1ccc(Cn2ccc3ccccc32)cn1 | 6.0* | 0 | -1 | -1 | -1 | 1
CNC(C)C#Cc1ccc2c(=O)c3cc(C)c(C)cc3oc2c1 (centres undefined) | -2 | 1 | 11* | 4 | 0 | 3
COc1cccc(N2CCc3c(C)nc4ccc(Cl)cc4c32)c1 | -1 | 0 | -2 | -1 | -2 | -1
COc1cccc(-c2nnc(NC(=O)C3CCCCC3)o2)c1 | 2 | 0 | 1 | -1 | -1 | -1
CC1CCC(NC(=O)CN2CCN(S(=O)(=O)c3cccs3)CC2)CC1 (centres undefined) | 0 | -1 | 0 | 0 | -1 | 0
Cc1ccc2nc(NC(=O)c3ccc(N4C(=O)CCC4=O)cc3)sc2c1 | 1 | 1 | 5 | -4 | 0 | 5.9*
O=C(CN(C1CCCCC1)S(=O)(=O)c1ccc(F)cc1)NCCCO | 0 | 0 | 5 | 0 | -1 | 1
O=C1C(C2=NC(c3ccccn3)C3C(=O)N(c4ccccc4)C(=O)C23)=C(O)c2ccccc21 (centres undefined) | 4.3* | 0 | -1 | -6 | -1 | -2
O=C(N/N=C/c1ccco1)c1cnccn1 | 0 | 0 | 5 | 8.0* | 0 | 1
CCCCn1c(N)c(N(CC(C)C)C(=O)CCCn2c(=O)oc3ccccc32)c(=O)[nH]c1=O | 4.3* | 0 | 1 | -3 | -1 | -1
Cc1cccnc1NC(=S)NCCc1ccccc1 | 2 | 1 | 12* | 3 | 1 | 1
c1ccc(CSc2nnc3ccc(-c4cccs4)nn23)nc1 | 1 | 0 | 4 | 0 | -2 | 1
Cc1c(C(=O)O)sc2nc(/C=C/c3ccccc3OC(F)F)[nH]c(=O)c12 | -1 | 0 | -1 | -3 | -1 | 0
CCOc1ccc(N(C(C)C(=O)N2CCCCCC2)S(C)(=O)=O)cc1 (centres undefined) | 4 | 0 | -3 | -2 | 1.5* | -2
Cn1c(C(=O)NCCc2c[nH]c3ccccc23)cc2sccc21 | 0 | 2 | 12* | 0 | 2.5* | 5.9*
Cc1csc(NC(=O)CN(C)S(=O)(=O)c2cccc3cccnc23)n1 | 0 | -1 | 0 | 0 | 0 | -1
O=C(CN1CCCC1)Nc1ccc(-c2nc3cc(NC(=O)CN4CCCC4)ccc3o2)cc1 | 5.8* | 0 | 6 | 8 | -2 | 2
O=C(C1=C[C@H](c2ccc(Br)cc2)C[C@H](OCc2ccc(CO)cc2)O1)N1CCN(Cc2ccc3c(c2)OCO3)CC1 | -1 | -1 | -2 | -1 | -1 | -2
Cc1cc(Cl)ccc1OCC(=O)Nc1ccccc1C(=O)N1CCOCC1 | -1 | 0 | 0 | 1 | -1 | -1
COc1cnn(-c2ccc(C)cc2)c(=O)c1Br | 1 | 1 | 6 | 5 | -1 | 2
